From PubChem BioAssay
Hits are enriched below; roughly 3.4% of the tested compounds scored in any of these assays.
GPR151 ag: activators of human GPR151 | Q8TDV0 | PathHunter beta-arrestin GPR151 cells, luminescence | activation, % at 11.2 µM | 650,000 compounds, 1% hits | AID 1508602; in the data active means activation above about 4.9%;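 further: 0% = median of compound wells and 100% = cells with positive control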
Target sequence (Q8TDV0 whole entry, looked up): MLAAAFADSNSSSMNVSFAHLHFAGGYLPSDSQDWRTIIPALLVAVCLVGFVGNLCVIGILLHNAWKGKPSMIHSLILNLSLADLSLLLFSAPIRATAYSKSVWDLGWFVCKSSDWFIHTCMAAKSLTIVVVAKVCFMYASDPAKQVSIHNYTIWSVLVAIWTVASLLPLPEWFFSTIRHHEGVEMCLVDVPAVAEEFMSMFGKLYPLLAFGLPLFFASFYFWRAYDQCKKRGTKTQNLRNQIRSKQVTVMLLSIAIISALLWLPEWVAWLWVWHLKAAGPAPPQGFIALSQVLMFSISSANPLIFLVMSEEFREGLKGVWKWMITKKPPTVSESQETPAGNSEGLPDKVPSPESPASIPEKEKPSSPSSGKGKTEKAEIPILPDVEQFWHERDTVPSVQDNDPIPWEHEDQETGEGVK
FBW7 act: human FBW7 E3 ligase activation, primary screen; Q969H0; AlphaScreen FBW7–phospho-cyclin E peptide binding, activator screen; normalized activity (activation), % at 26.1 µM; 650,000 compounds, 0.13% hits; in the data active means normalized activity above about 1.9%;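 further: purified mutant Fbw7 with reduced substrate affinity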
MITF inh: human MITF inhibition, primary screen; 650,000 compounds, 0.91% hits; O75030; inhibition, % at 2.6 µM; AID 1259374; AlphaScreen MITF homodimerization, bead proximity signal; in the data active means inhibition above about 50%;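 further: 0% = vehicle wells with protein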
TEAD-YAP block: TEAD-YAP interaction inhibition; HEK-TIYL cells, TEAD-Gal4/YAP UAS-luciferase luminescence; inhibition, % at 9.12 µM; 640,000 compounds, 1.4% hits; in the data active means inhibition above about 32%;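 further: 0% = median of test compound wells and 100% = reference inhibitor wells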
GPR151 conf act: human GPR151 activation, confirmation screen. shares compounds with GPR151 ag. GPR151 PathHunter beta-arrestin cells, luminescence, 90 min; % of EA-reagent control over plate median. activation, % at 11.2 µM. 6,700 tested, under 10 active;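 active means mean percent activation across replicates above the confirmation screen cutoff of 4.91%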
GPR119 counter: GPR119 activation, counter-screen for GPR151 activators | GPR119 PathHunter beta-arrestin cells, luminescence, 90 min; 0 = compound-well median, 100 = enzyme-acceptor control | 6,700 compounds, 0.3% hits | activation, % at 11.2 µM | shares compounds with GPR151 ag;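 active means mean percent activation in the counterscreen above 29.09%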;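 further: counterscreen on off-target GPR119 to flag nonselective hits from the GPR151 activator screen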
* hit, by the source's call; nt = no result given.

SMILES	GPR151 ag	FBW7 act	MITF inh	TEAD-YAP block	GPR151 conf act	GPR119 counter
COc1cccc(C(=O)N2c3ccccc3NC(=O)CC2C)c1 (centres undefined)	-1	0	7	9	nt	nt
Cc1cccc(Nc2nc3nonc3n3cnnc23)c1C	5.8*	0	-3	-2	1	6
Cc1csc(NC(=O)CSc2nc(C3CC3)nc3sc(C)c(C)c23)n1	6.3*	0	9	-17	1	7
CCCn1c(N2CCN(C(=O)/C=C/c3ccccc3)CC2)nc2ccccc21	0	0	-8	-9	nt	nt
Cc1c(CN2CCC3(CC2)CC3C(=O)N2CCN(C/C=C/c3ccccc3)CC2)cnn1C (centres undefined)	0	0	-14	5	nt	nt
CCOc1cc(C#N)c(NC(=O)c2ccncc2)cc1OCC	1	0	-1	-11	nt	nt
CC(C)C(=O)N1CC[C@H]2[C@H](CCC(=O)N2Cc2cccc(F)c2)C1	0	0	-2	-28	nt	nt
O=C(NCCc1nnc2n1CCN(Cc1ccc3c(c1)OCO3)CC2)c1ccoc1	1	0	-18	0	nt	nt
CCOC(=O)c1c(C)[nH]c(C(=O)CSc2nnnn2-c2ccc(Cl)cc2)c1C	-2	0	-2	-4	nt	nt
COc1ccc(C(=O)NCC(=O)Nc2ccc(C)c(Cl)c2)cc1	1	0	4	-15	nt	nt
Cc1nn(-c2ccc(Cl)cc2)c2sc(C(=O)Nc3ccc(C(N)=O)cc3)cc12	6.7*	0	3	10	1	3
Cc1ccc(C)c(-n2nnnc2SCC(=O)Nc2ccccc2N2CCOCC2)c1	0	0	4	2	nt	nt
O=C1NC(=O)C(=Cc2ccc(-c3ccc(I)cc3)o2)C(=O)N1	-1	0	18	-1	nt	nt
Cc1cnc(-c2c(C)noc2C)nc1NCCc1ccc(O)cc1	0	0	-6	-4	nt	nt
CCN(C(=O)C1CCCN1S(=O)(=O)c1cccc2nsnc12)c1cccc(C)c1 (centres undefined)	8.2*	0	17	7	-1	2
O=C(COC(=O)CN1C(=O)c2cccc([N+](=O)[O-])c2C1=O)OCN1C(=O)c2ccccc2C1=O	4.9*	1	34	-12	0	4
COc1ccc(-c2cncc(-c3cc(Nc4ncccn4)nc(C)n3)c2)cc1	6.9*	0	3	-1	-1	0
Cc1ccc(S(=O)(=O)NCC2(c3cccs3)CCOCC2)c(C)c1	7.3*	0	4	-1	1	-6
CCCCn1c(CNC(=O)c2ccc(OC)cc2)nnc1SCC(=O)OCC	6.4*	0	14	2	1	0
CCCC(=O)Nc1ccc(C(=O)N2CCN(c3cccc(Cl)c3)CC2)cc1	6.3*	0	12	-8	-1	6
Cc1cc(N)nc(-c2ccc(C(=O)N3CCN(C)CC3)cc2)n1	8.5*	0	6	-11	0	6
CC[C@H](C)[C@@H]1NC(=O)[C@H]2CN(C(=O)Oc3ccc(F)cc3)CCN2C1=O	1	0	-7	3	nt	nt
COc1ccc(NC(=O)C2(N(Cc3ccccc3)C(=O)Cc3nc(N)n[nH]3)CCCCC2)cc1	-2	0	22	-6	nt	nt
COCCNC(=O)c1ccc(CN2CCC(Cc3ccccc3)CC2)cc1	5.0*	0	-16	11	0	1
Fc1cccc(/C=N/Nc2ncnc3nc[nH]c23)c1	-7	0	9	9	nt	nt
SMILES	GPR151 ag	FBW7 act	MITF inh	TEAD-YAP block	GPR151 conf act	GPR119 counter
CC(=O)c1c(C)[nH]c(C(=O)NC(C)(C)C)c1C	2	0	-1	1	nt	nt
CCN(CC)CC(O)COc1cc(Cl)ccc1Cl (centres undefined)	-1	0	33	7	nt	nt
c1ccc2c(-c3nc(NC4CC4)c4ncn(C5CCCCC5)c4n3)csc2c1	7.5*	0	-3	-13	-1	-16
COc1ccc(OC)c(NC(=O)CC(Cc2ccc(Cl)cc2)C(=O)O)c1 (centres undefined)	5.2*	0	8	6	0	-7
Cc1cc(OCC(=O)NCc2nc(-c3ccccc3)no2)cc(C)c1Br	11*	0	8	8	0	-5
COC(=O)C1=C(C)NC(C)=C(C(=O)OC)C1c1ccncc1	1	0	6	5	nt	nt
Nc1nc(N2CCOCC2)nc(N2CCOCC2)c1[N+](=O)[O-]	6.5*	0	-4	3	0	-9
c1coc(CN2CCN(Cc3ccncc3)CC2)c1	1	0	35	-12	nt	nt
O=C(NCCCN1CCOCC1)c1nnc(Cc2cccc(F)c2)o1	1	0	8	2	nt	nt
Cc1ccc(C(=O)Nc2sccc2C(N)=O)cc1C	-10	0	19	-16	nt	nt
CCC(=O)Nc1sc2c(c1C(=O)Nc1ccc(OC)cc1)CCC(C(C)(C)C)C2 (centres undefined)	8.8*	0	1	-1	-2	-11
O=C(Nc1c2c(nn1-c1ccc(Cl)cc1)CSC2)c1cc([N+](=O)[O-])ccc1Cl	1	0	7	6	nt	nt
CCOc1ccc2ccccc2c1C(=O)NCc1ccccn1	21*	0	15	-8	0	2
COc1ccc(CC2(CO)CCN(Cc3ccc(NC(C)=O)cc3)CC2)cc1	5.9*	0	10	7	2	-4
COc1ccc(CCN2C(=O)c3ccc(Oc4ccc(Nc5ncnc6ccccc56)cc4)cc3C2=O)cc1OC	6.6*	0	18	97*	3	26
CSc1nnc(C)c(=O)n1COC(=O)c1cc2ccccc2o1	7.5*	0	10	9	-1	1
COc1ccc2c(CC(=O)OCc3c(C)noc3C)coc2c1	5.1*	0	0	9	-2	-10
Cc1nonc1OCCNCCNc1ccccc1[N+](=O)[O-]	5.6*	0	1	1	0	5
CCOC(=O)COc1ccc2c(C)c(-c3ccccc3)c(=O)oc2c1	-2	0	2	0	nt	nt
CC(C)n1cnc2c(NCc3nc4ccccc4[nH]3)nc(Nc3nc4ccccc4n3C)nc21	0	0	5	0	nt	nt
O=C(/C=C/c1ccc([N+](=O)[O-])cc1)Nc1ccccc1Cl	7.4*	0	-18	-10	-2	-12
COc1cc(NC(=O)c2ccccc2F)c(C(=O)O)cc1OC	-1	0	10	-5	nt	nt
Cc1cc(N2CCN(C)CC2)nc2ccc(NC(=S)NCCCN3CCOCC3)cc12	0	0	-3	2	nt	nt
COc1cccc(CN2CCN(Cc3cccc(OCCO)c3)CC2CCO)c1 (centres undefined)	5.2*	0	-3	9	0	0
O=C(CSc1nnc2ccc(-c3cccnc3)nn12)N1CCCC1	-1	0	-2	-9	nt	nt
CCCCC/C=C/C=C1/C(=O)C[C@H](O)[C@@H]1C/C=C\CCCC(=O)O	5.6*	nt	15	nt	0	-9
COc1ccc(CNC(=O)c2cnn3c2NC(c2ccc(OC)cc2)CC3C(F)(F)F)cc1 (centres undefined)	0	0	2	0	nt	nt
